Screens from PubChem.
TRPML1 agonist – qHTS for Agonists of the Human Mucolipin Transient Receptor Potential 1 (TRPML1); Mucolipin-1 (Homo sapiens), Q9GZU1; TRPML1-expressing cells, Ca2+ dye fluorescence, FDSS; activation, % (test concentration not listed); 410,000 compounds, 0.12% hits; in the data active means activation above about 50%; inconclusive means mostly about 30% to 49%; further: 0% is about no effect
Target sequence (Q9GZU1 whole entry, looked up): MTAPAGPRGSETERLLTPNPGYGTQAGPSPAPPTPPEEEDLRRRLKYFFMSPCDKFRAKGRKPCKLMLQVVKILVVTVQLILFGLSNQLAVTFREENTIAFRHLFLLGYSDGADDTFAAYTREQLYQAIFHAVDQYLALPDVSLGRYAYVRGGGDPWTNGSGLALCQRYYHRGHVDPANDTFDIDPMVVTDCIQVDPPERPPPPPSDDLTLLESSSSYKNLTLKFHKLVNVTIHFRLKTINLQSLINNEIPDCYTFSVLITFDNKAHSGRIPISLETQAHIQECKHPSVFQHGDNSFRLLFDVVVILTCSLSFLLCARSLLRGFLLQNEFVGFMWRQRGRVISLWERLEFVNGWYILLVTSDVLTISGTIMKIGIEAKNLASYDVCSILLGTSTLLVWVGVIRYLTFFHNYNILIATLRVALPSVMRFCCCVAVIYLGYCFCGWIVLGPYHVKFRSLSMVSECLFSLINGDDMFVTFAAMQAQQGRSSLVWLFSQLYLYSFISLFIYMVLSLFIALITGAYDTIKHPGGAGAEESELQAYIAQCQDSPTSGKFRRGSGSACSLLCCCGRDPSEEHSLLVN
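Cells: TRPML1-DL, 1X Tet inducer, ~16 h at 37 degrees C/5% CO2. Dye: ABD Ca8 no-wash + quencher, 45-90 min RT. Read: 10 s baseline, compound add, 110 s agonist phase; 54-4 EC80 (4uM final), 110 s antagonist phase.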
TRPML1 blocker – qHTS for Inhibitors of the Human Mucolipin Transient Receptor Potential 1 (TRPML1); Mucolipin-1 (Homo sapiens), Q9GZU1; TRPML1-inducible cells, Ca2+ dye fluorescence, FDSS; hits give low values; inhibition of EC80 agonist-evoked calcium signal; activity change, negative = inhibition, % (concentration not given with the values); 390,000 compounds, 0.02% hits; AID 624415, 2012; in the data active means activity change below about -50%; inconclusive means between about -30% and that limit;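 further: stimulus is agonist 54-4 at its EC80 concentration; on the % scale 0 is the no-effect control and ±100 the full control effect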
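Tet-induced TRPML1-DL cells loaded with Ca8 no-wash calcium dye were read kinetically on FDSS. Compound addition was followed by EC80 agonist 54-4 (4 uM final); inhibition was read over 110 s.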
hERG WT inh – qHTS for Inhibitors of KCHN2 3.1: Wildtype qHTS; Voltage-gated inwardly rectifying potassium channel KCNH2 (Homo sapiens), Q12809; U2OS, BacMam KCNH2, thallium flux FluxOr; hits give low values; activity change, % at 1.84 µM; 340,000 compounds, 0.37% hits; AID 720551, 2013;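 active means maximum activity change below -70%; inconclusive means maximum activity change between -70% and -50%; inactive means maximum activity change above -50%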; further: on the % scale 0 is the no-effect control and ±100 the full control effect
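U2OS cells transduced with wild-type KCNH2 virus are loaded with FluxOr dye for 45 min, and thallium flux is measured in kinetic reads before and after stimulation buffer. Rate constants are normalized to DMSO controls.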
TSG101-PTAP inh – qHTS Assay for Iinhibitors of HIV-1 Budding by Blocking the Interaction of PTAP/TSG101; Potency, µM (top dose mostly 115 µM), for the others: at the highest dose activity change, negative = inhibition, actives largely listed as inhibitors; Fluorescence polarization, FITC-PTAP peptide / Tsg101 binding; 340,000 tested, under 10 active; Tumor susceptibility gene 101 protein (Homo sapiens), Q99816; active means well fitted inhibition curve with a large enough effect in the main read-out, with a control signal flat, not every such curve was filed as active; inconclusive means small, poorly fitted or top-dose-only effect, or effect the other way, or a change in a side signal; inactive means no such curve, though single readings can be large or run the other way; further: potency means the concentration at half of the fitted maximal effect; % of control where 0% means no effect
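FP read-out: FITC-PTAP peptide, 50 nM final, binding Tsg101 binding domain, 10 uM final; 20 min, r.t.; 10 mM HEPES pH 7.5, 0.15 M NaCl, 0.01% Tween 20, 3 mM EDTA, 0.1 mM TCEP.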
KCNH2 3.1 block – qHTS for Inhibitors of KCHN2 3.1: Mutant qHTS | Potassium voltage-gated channel subfamily H member 2, brain isoform KCNH2 3.1 (human) | U2OS KCNH2 3.1, thallium flux FluxOr; hits give low values | activity change, % (tested at about 1.8 µM) | 340,000 compounds, 0.95% hits | AID 720553, 2013;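 active means maximum activity change below -70%; inconclusive means maximum activity change from -70% to -50%; inactive means maximum activity change above -50%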;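 further: thallium influx rate constant from kinetic fluorescence after stimulation buffer; on the % scale 0 is the no-effect control and ±100 the full control effect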
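Normalized rate constant (relative to positive and negative DMSO controls) derived from a 2 min kinetic fluorescence read after stimulation; U2OS cells expressing the 3.1 isoform via virus at 1.77 x 10^8 /mL.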
Glioma ERSR ind – qHTS for Inducers of the Endoplasmic Reticulum Stress Response (ERSR) in Human Glioma: qHTS | U87-MG GRP78 promoter luciferase reporter, 16 h | Potency, µM, inactives show at the top dose activation, usual class: activators | 420,000 compounds, 0.02% hits | AID 602332, 2012; active means well fitted activation curve with a large enough effect; inconclusive means small, poorly fitted or top-dose-only effect; inactive means no such curve, though single readings can be large or run the other way; further: potency means the concentration at half of the fitted maximal effect; series mostly up to about 76 µM; % of control where 0% means no effect; nearly all actives have a fitted effect of over 35% in size
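Stably transfected U87-MG human glioma cells carrying a GRP78-based luminescent sensor were seeded at 1000 cells/well, pin-dosed with compounds and incubated 16 h. Luciferase reagent was then added, and end-point luminescence was read after 10 min at room temperature.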
Starred values were filed as active, the others as inactive. The list is not random: actives were taken first. Their share in the collection is about 1%.

For COc1ccc2c(c1)CCc1cnc(-n3ncc(C(=O)N(C)CCc4ccccn4)c3C)nc1-2 the results were Glioma ERSR ind -0.6%.
COc1cccc(/C=N/N2CCN(c3ccccc3OC)CC2)c1 was read as TRPML1 agonist -0.3, TRPML1 blocker -2.5, hERG WT inh -25.2, TSG101-PTAP inh -13.4%, KCNH2 3.1 block -119.8* and Glioma ERSR ind 3.4%.
For COc1ccc(CN2CCCC(n3cc(C(=O)N4CCCCC4)nn3)C2)c(OC)c1OC (stereo not drawn) the results were Glioma ERSR ind -4.8%.
For O=C(/C=C/c1ccc(Cl)cc1Cl)N1CCN(c2ccccc2[N+](=O)[O-])CC1 the results were TRPML1 agonist 1.1, TRPML1 blocker 11.6, hERG WT inh inconclusive, TSG101-PTAP inh -2.8%, KCNH2 3.1 block -94.8* and Glioma ERSR ind -3.7%.
CC(C)(C)n1ncc2c(=O)n(Cc3cccc(-c4ccccc4)c3)cnc21 was read as TRPML1 agonist 3.8, TRPML1 blocker 38.5 and Glioma ERSR ind -1.7%.
For CCC(=O)NCCn1ccc2ccccc21 the results were TRPML1 agonist -0.4, TRPML1 blocker 32.2, hERG WT inh -139.9*, TSG101-PTAP inh -6.4%, KCNH2 3.1 block -4.8 and Glioma ERSR ind -2.3%.
For Cc1ccc(NC(=O)CN(C)Cc2nc3ccccc3c(=O)[nH]2)c(Br)c1 the results were TRPML1 agonist 0.8, TRPML1 blocker 6.1, hERG WT inh 2.4, TSG101-PTAP inh -0.4%, KCNH2 3.1 block -25.1 and Glioma ERSR ind 3.4%.
`Cc1ccccc1CCN(CC(=O)NCc1ccc(F)cc1)C(=O)c1csnn1` gave TRPML1 agonist -1.2, TRPML1 blocker -6.9, hERG WT inh -1.9, TSG101-PTAP inh -3.2%, KCNH2 3.1 block -16.2 and Glioma ERSR ind 2.0%.
Screening O=C(O)/C=C/c1ccc2c(-c3ccccc3)onc2c1 returned TRPML1 agonist 0.2, TRPML1 blocker 0.4, hERG WT inh -126.0*, TSG101-PTAP inh -2.3%, KCNH2 3.1 block -12.2 and Glioma ERSR ind 4.8%.
For CCOC(=O)c1[nH]c2ccc(OCC)cc2c1NC(=O)CN1CCN(c2ccccc2)CC1 the results were TRPML1 agonist 0.4, TRPML1 blocker -5.8, hERG WT inh 5.1, TSG101-PTAP inh 1.4%, KCNH2 3.1 block 10.1 and Glioma ERSR ind 6.9%.
`Cc1ccc2c(c1)CN(CCNC(=O)c1cc3ccccc3oc1=O)CC(C)O2` (stereo not drawn) gave Glioma ERSR ind -2.5%.
For Cc1ccc(Nc2ccc(N3CCN(C(=O)c4ccc([N+](=O)[O-])cc4Cl)CC3)nn2)cc1 the results were TRPML1 agonist 9.0, TRPML1 blocker -14.8 and Glioma ERSR ind -0.4%.
CCCCCCNCC(=O)N1CCC(Cc2ccccc2)CC1 was read as TRPML1 agonist 1.3, TRPML1 blocker -7.6, hERG WT inh 1.9, TSG101-PTAP inh 0.5%, KCNH2 3.1 block -100.6* and Glioma ERSR ind inconclusive.
`Cc1ccc(CC(=O)Nc2c(C(=O)N3CCN(c4ccccc4)CC3)oc3ccccc23)cc1` gave TRPML1 agonist -0.1, TRPML1 blocker -11.6 and Glioma ERSR ind -1.9%.
`O=[N+]([O-])c1ccc(N2CCN(C(=S)NCc3ccc(Cl)cc3)CC2)cc1` gave TRPML1 agonist 0.2, TRPML1 blocker 7.2, hERG WT inh -25.7, TSG101-PTAP inh -0.4%, KCNH2 3.1 block -93.2* and Glioma ERSR ind -5.7%.
Screening COc1ccccc1Oc1nnnn1-c1ccc(C(N)=O)cc1 returned TRPML1 agonist -0.3, TRPML1 blocker -12.4, hERG WT inh -22.2, TSG101-PTAP inh 0.1%, KCNH2 3.1 block -85.2* and Glioma ERSR ind -5.3%.
O=C(NCc1ccco1)C12CN(Cc3ccccc3)CC1C(c1cccc([N+](=O)[O-])c1)=NO2 (stereo not drawn) was read as TRPML1 agonist 0.8, TRPML1 blocker 42.2, hERG WT inh 4.5, TSG101-PTAP inh -1.9%, KCNH2 3.1 block -22.6 and Glioma ERSR ind -1.8%.
Screening O=P(O)(O)C(O)(Cc1cnc2ccccn12)P(=O)(O)O returned Glioma ERSR ind -3.6%.
`COc1cc(CN2CCCC(n3cc(C(=O)N4CCCC4)nn3)C2)cc(OC)c1` (stereo not drawn) gave Glioma ERSR ind 1.2%.
Screening COc1ccc(OCCN2CCN(C(=O)c3ccc(OC(F)F)c(OC)c3)CC2)cc1 returned TRPML1 agonist 1.5, TRPML1 blocker 37.7, hERG WT inh 26.5, TSG101-PTAP inh -2.1%, KCNH2 3.1 block -75.9* and Glioma ERSR ind 0.0%.
Screening NCCCn1c(C(=O)c2cc(Cl)c(N)c(Cl)c2)c2ccc(C(F)(F)F)cc2[n+]1[O-] returned TRPML1 agonist 0.3, TRPML1 blocker 2.7, hERG WT inh 10.4, TSG101-PTAP inh -4.2%, KCNH2 3.1 block -124.7* and Glioma ERSR ind -6.1%.
For CC#CC[C@@H](C)[C@@H](O)/C=C/[C@H]1[C@H]2c3cccc(CCCC(=O)O)c3O[C@H]2C[C@@H]1O the results were Glioma ERSR ind -2.9%.
For COc1cccc(CN2C(=O)NC(C)(C3CCN(Cc4ccc(C)o4)CC3)C2=O)c1OC (stereo not drawn) the results were Glioma ERSR ind -3.7%.
For COc1ccc(-c2c(-c3cc(OC)cc(OC)c3)n(C)c3ccc(-c4ccc(S(N)(=O)=O)cc4)cc23)cc1 the results were TRPML1 agonist -0.6, TRPML1 blocker 5.5, hERG WT inh 14.6, TSG101-PTAP inh -3.0%, KCNH2 3.1 block -89.2* and Glioma ERSR ind -3.1%.
Screening CC1C(=O)CC(c2ccc([N+](=O)[O-])cc2)NC1c1ccc([N+](=O)[O-])cc1 (stereo not drawn) returned TRPML1 agonist 0.1, TRPML1 blocker inconclusive, hERG WT inh -21.9, TSG101-PTAP inh -5.5%, KCNH2 3.1 block -70.9* and Glioma ERSR ind -2.9%.
`CCN1CCN(c2ccc(S(=O)(=O)N3CCOCC3)cc2NC(=O)/C=C/c2ccc([N+](=O)[O-])cc2)CC1` gave TRPML1 agonist -0.2, TRPML1 blocker -0.9, hERG WT inh -6.8, TSG101-PTAP inh 0.0%, KCNH2 3.1 block -74.8* and Glioma ERSR ind -6.3%.
For NCCCn1c(C(=O)c2cc(Cl)c(N)c(Cl)c2)c2ccc([N+](=O)[O-])cc2[n+]1[O-] the results were TRPML1 agonist -0.7, TRPML1 blocker -10.5, hERG WT inh 25.4, TSG101-PTAP inh 0.0%, KCNH2 3.1 block -6.7 and Glioma ERSR ind -4.8%.
